Assay outcomes: PubChem, several laboratories
Ba/F3 V617F tox = loss of viability in JAK2V617F-driven Ba/F3 cells | Ba/F3 EpoR-JAK2V617F viability, ATP luminescence | inhibition, % at 5.6 µM | actives 1.1% (n = 220,000);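 active means inhibition above the campaign mean plus 3 SD over all tested compounds, cut at about 24% in these data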;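 further: cytokine-independent growth of Ba/F3 cells driven by EpoR plus mutant JAK2; 0% = DMSO-treated cells and 100% = JAK inhibitor I control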
IEC-6 cytotox = kills IEC-6 intestinal cells in KLF5 counter-screen; IEC-6 cytotoxicity, luminescence viability; inhibition, % at 5 µM; actives 0.78% (n = 290,000); AID 1825; in the data active means inhibition above about 22%;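 further: 0% = plate median of test compound wells and 100% = cytotoxic reference compound wells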
BaF3 parental = parental Ba/F3 viability inhibition as JAK2V617F counter-screen | CellTiter-Glo ATP luminescence | inhibition, % at 5.6 µM | actives 1.1% (n = 220,000) | AID 1486;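 active means inhibition above a per-campaign cutoff, the mean inhibition of all tested compounds plus 3 SD, cut at about 27% in these data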;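 further: 0% = DMSO wells and 100% = JAK Inhibitor I control wells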
aSyn 5UTR inh = 5' untranslated region of α-synuclein, MLPCN primary screen. alpha-synuclein 5'UTR reporter, inhibitor activity. actives 0.82% (n = 300,000). inhibition, % (tested at 7.5 µM). AID 1813; in the data active means inhibition above about 60%;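 further: H4 neuroglioblastoma cells stably carrying SNCA 5'UTR luciferase fusion; 0% = DMSO wells and 100% = positive control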
APP 5UTR inh = APP translation inhibition; inhibition, % at 2 µM; actives 0.82% (n = 190,000); SH-SY5Y APP 5'UTR-luciferase reporter, luminescence;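 active means inhibition above a set limit, derived from the sample mean plus 3 SD, cut at about 45% in these data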
KLF5 inh = kruppel-like factor 5 inhibition. inhibition, % at 5 µM. actives 0.23% (n = 290,000). DLD-1 KLF5 promoter-luciferase reporter, luminescence;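 active means inhibition above a per-plate limit of that plate's mean compound inhibition plus 3 SD, cut at about 60% in these data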;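 further: 0% = DMSO wells and 100% = LY294002 at 200 µM; higher means less KLF5 promoter-driven luciferase light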
Numbers without * were called inactive; . = no result shown. Hits are enriched below; roughly 2.2% of the tested compounds scored in any of these assays.

SMILES	Ba/F3 V617F tox	IEC-6 cytotox	BaF3 parental	aSyn 5UTR inh	APP 5UTR inh	KLF5 inh
CCCCn1c(N)c(N(CC(C)C)C(=O)c2cc(-c3ccncc3)nc3ccccc23)c(=O)[nH]c1=O	.	.	.	-2	.	.
COC(=O)c1c(NC(=O)Cc2ccccc2)sc2c1CCN(C(C)C)C2	.	0	.	4	.	-13
C=CCn1c(O)c(N=NC(=O)c2ccc3c(c2)OCO3)c2ccccc21	-3	-2	-1	-27	50*	-20
COc1ccc(OC)c(C(=O)NC2CC(C)(C)Cc3c2cnn3-c2ccccc2)c1 (configuration not stated)	.	-4	.	67*	.	-8
O=C(Nc1ccc2oc(-c3cccnc3)nc2c1)c1ccc([N+](=O)[O-])o1	0	-3	-2	-97	60*	-5
COc1ccc(C[C@H]2COC(=O)[C@@H]2Cc2ccc(OC3OC(CO)C(O)C(O)C3O)c(OC)c2)cc1OC (some centres not stated)	23	2	41*	-1	5	-11
CS(=O)(=O)c1ccc(Cl)c(NC(=O)COC(=O)CNC(=O)c2ccc3ccccc3c2)c1	.	.	.	-1	.	.
N/C(=N\c1nc(CSc2nnnn2-c2ccccc2)cc(=O)[nH]1)Nc1ccccc1	1	0	4	14	-16	1
Cn1c(SC2=CS(=O)(=O)c3ccccc32)nc2ccccc21	89*	21	65*	-29	72*	-14
COc1nccc(C(F)(F)F)c1C(=O)Nc1ccc(Cl)cc1	-4	-3	-2	10	.	-13
Cn1nc(C(C)(C)C)cc1C(=O)NCc1cc(F)cc2c1OCOC2	44*	9	57*	-12	.	-19
Cc1nc(CN(C)C(=O)c2cc(COc3ccc4ncccc4c3)on2)cs1	16	6	38*	16	5	12
CCCCOC(=O)/C=C\C(=O)OCCCC	.	.	.	-26	.	.
COC(=O)c1ccc(NC(=O)NC2CCCCC2)cc1	-1	5	1	-117	-25	-64
COc1cc(NC(=O)c2cccc(Br)c2)nc(OC)n1	-4	5	0	-105	-43	-66
COc1ccc(NC(=O)c2c(N)no[n+]2[O-])c(OC)c1	-3	-2	2	-6	15	-32
Cc1cc(NC(=O)CSc2ccccc2)no1	1	0	6	-43	-9	-16
CCCCc1ccc(-c2ccc(C)cc2O)nc1	2	-1	3	84*	-203	-76
O=C(Nc1ccc(NC(=O)c2ccco2)c(Cl)c1)c1ccccc1	-4	-4	4	-99	-45	-71
Cc1ccc(NC(=S)N(CCCN2CCOCC2)Cc2ccco2)cc1	-3	-1	2	6	-9	0
CCCOC(=O)c1ccc(S(N)(=O)=O)o1	-1	-1	1	6	-4	1
CC(C)C1C(C#N)=C(N)Oc2n[nH]c(-c3cccs3)c21 (configuration not stated)	5	4	10	-3	-7	-3
Oc1c(N=NC(=S)Nc2ccccc2F)c2ccccc2n1Cc1ccccc1F	1	0	5	87*	13	-6
O=C(Nc1ccccc1N1CCCCC1)c1ccc(-c2ccc(Cl)cc2)o1	-2	-1	-2	99*	84*	0
Cc1ccccc1Cn1c(O)c(N=NC(=S)Nc2ccccc2F)c2ccccc21	3	-4	2	73*	15	-7
SMILES	Ba/F3 V617F tox	IEC-6 cytotox	BaF3 parental	aSyn 5UTR inh	APP 5UTR inh	KLF5 inh
c1ccc(-n2ncc3c(N4CCCCC4)ncnc32)cc1	-3	0	2	94*	-115	8
Cc1ccc(-c2cn3nc(C)c(C)nc3n2)cc1	-3	0	1	73*	-46	-50
COc1ccc(/C=N/OC(=O)Nc2ccccc2OC)cc1	10	35*	9	-28	-92	-66
O=C1CC(c2ccc(Cl)cc2)n2nc(N3C(=O)CCC3=O)nc2N1 (configuration not stated)	-6	-1	-1	-3	0	-8
CC(=O)c1cccc(N=c2scc(-c3ccc(S(=O)(=O)N4CCOCC4)cc3)n2CCO)c1	43*	4	47*	12	17	-27
N#Cc1c(N2CCCC2)ccc(Br)c1Cl	0	-11	39*	-12	.	1
O=c1c2ccccc2sc2ccc(C#CC3(O)CCCCC3)cc12	.	.	.	104*	.	.
c1ccc(-c2noc(-c3ccc4ccccc4c3)n2)cc1	-2	2	0	77*	-150	37
O=C(Nc1nc(-c2ccccn2)cs1)C1CC1	-1	2	3	-111	-3	-37
O=C(CCl)Nc1ccccc1Sc1ccc(Cl)cc1	0	4	1	93*	.	-31
Cc1cc(C)c2nc(Cl)c(CN(Cc3ccco3)C(=O)Nc3ccccc3C)cc2c1	2	8	3	15	57*	-62
CC(=O)Oc1ccc(N2C(=O)c3cccc4c([N+](=O)[O-])ccc(c34)C2=O)cc1	.	7	.	15	.	-42
COc1ccc(/C=N/n2cnn(Cc3ccccc3Cl)c2=S)cc1	-2	-4	2	14	80*	-22
Cc1ccc(-c2cc(C(=O)N3CCOCC3)no2)cc1	.	-5	.	67*	.	41
CC1CCCCN1C(=O)CSc1nnc(-c2ccccc2F)o1 (configuration not stated)	.	0	.	-84	.	-78
CN1CCN(c2ccc(NC(=O)c3ccc4ccccc4c3)cc2)CC1	.	-3	.	85*	.	-87
Cc1c(C(=O)NCCCN2CCCCC2)oc2ccc3c(c12)C(O)CC1(CCCCC1)O3 (configuration not stated)	.	8	.	76*	.	-27
CN(C[C@H](Cc1ccccc1)N(C[C@@H](CC1CCCCC1)N(CCc1ccccc1)N=O)N=O)N=O	-2	4	3	26	-4	-13
COC(C[C@H]1O[C@@H]1[C@@H](O)[C@H](C)OCc1ccccc1)OC	.	.	.	12	.	.
O=C(Nc1nc2ccccc2[nH]1)c1ccc(F)cc1	4	6	8	28	-107	-15
O=C(Nc1ccc(Cl)cc1)C1CC(=O)n2c(nc3ccccc32)N1 (configuration not stated)	1	1	2	9	12	-31
COC(=O)c1cc2ccsc2n1Cc1cc(=O)n2ccccc2n1	-2	4	0	4	8	-27
CCC(C)Nc1nc(C)nc2c1oc1ccccc12 (configuration not stated)	-2	2	1	5	.	-9
Cc1nc2ccccc2c(=O)n1/N=C/c1ccc([N+](=O)[O-])o1	1	0	-5	-64	.	-8
Cn1c(-c2cccs2)[n+](C)c2ccccc21	49*	7	32*	14	-7	12
